Compound activity deposited in PubChem BioAssay by National Center for Advancing Translational Sciences (NCATS).
TDP1 block – TDP1 (human) enzyme inhibition | recombinant TDP1, AlphaScreen DNA substrate cleavage | Potency, µM (series often up to 130 µM), inactives show top-dose activity change, negative = inhibition, hits mostly inhibitors | 0.28% of 350,000 active; note: potency is the fitted concentration of half-maximal effect; nearly all actives have a fitted effect of over 40% in size
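AlphaScreen read-out: signal falls as enzyme removes the 3' tyrosine-FITC from a 5'-biotinylated DNA oligo (15 nM, 5 min, RT). Enzyme was E. coli-made recombinant Tdp1 at 1 nM, exposed to compound for 15 min beforehand; beads 10 ug/ml, 10 min.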
IL-1B inflam inh – inhibitors of inflammasome signaling (IL-1 beta secretion) | THP-1 LPS/ATP IL-1B secretion, AlphaLISA, 16 h; stronger effect = lower value | activity change, % at 57.5 µM | 4.7% of 360,000 active; in the data active = activity change below about -50%; inconclusive = mostly about -30% to -49%
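Secreted IL-1B measured by AlphaLISA bead assay after 16 h compound exposure of THP-1 cells; compounds (final up to 57.5 uM) added 1 h before LPS (250 ng/mL) and ATP (1.25 mM) stimulation; lower signal means less secretion.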
TDP1 cell CPT – DT40-hTDP1 cell growth loss with CPT. 12% of 420,000 active. Potency, µM (titrated, usually from 46.2 µM), for inactives: top-dose activity change, negative = growth inhibition, actives largely listed as inhibitors. chicken DT40 Tdp1-/-;hTDP1 cells + 20 nM CPT, ATP luminescence, 48 h; note: potency is the fitted concentration of half-maximal effect; nearly all actives have a fitted effect of over 55% in size
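Chicken DT40 Tdp1-/- cells stably complemented with human TDP1 were seeded at 400 cells/well in medium containing 20 nM camptothecin, exposed to pin-transferred compounds, and grown at 37 °C for at least 48 hr. Viability was read as ATP luminescence.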
DT40 TDP1 no CPT – qHTS for Inhibitors of human tyrosyl-DNA phosphodiesterase 1 (TDP1): qHTS in cells in absence of CPT; AID 686978, 2013; DT40 Tdp1-/- hTDP1 cells, no CPT, ATP luminescence, 48 h; 15% of 420,000 active; Potency, µM (series often up to 46.2 µM), without a hit: at the highest dose activity change, negative = growth inhibition, hits mostly inhibitors; note: potency is the fitted concentration of half-maximal effect; nearly all actives have a fitted effect of over 55% in size
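Growth kinetics read by CellTiter-Glo luminescence after ≥48 hr at 37 °C. Cells: DT40 Tdp1-/- stably carrying human TDP1, 400 per well, compound exposure in the absence of CPT (DMSO vehicle).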
CtBP-E1A blk – CtBP/E1A binding inhibition. 0.49% of 340,000 active. AlphaScreen GST-E1A/His-CtBP binding, 1536-well; stronger effect = lower value. AID 651724. activity change, % (test concentration not listed); in the data active = activity change below about -65%; inconclusive = mostly about -30% to -63%
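Homogeneous bead-based format: GST-tagged E1A captured on glutathione donor beads, His-tagged CtBP on nickel acceptor beads; compounds precede bead addition by 2 h at 37 °C.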
Six1-Eya2 blk – blocks human Six1 binding to Eya2 | AlphaScreen GST-Six1/His-Eya2 binding, biochemical; stronger effect = lower value | AID 651725 | activity change, % (no concentration beside the values) | Q15475+O00167 | 0.56% of 360,000 active; in the data active = activity change below about -65%; inconclusive = mostly about -30% to -63%
Target sequence (O00167 whole entry, looked up): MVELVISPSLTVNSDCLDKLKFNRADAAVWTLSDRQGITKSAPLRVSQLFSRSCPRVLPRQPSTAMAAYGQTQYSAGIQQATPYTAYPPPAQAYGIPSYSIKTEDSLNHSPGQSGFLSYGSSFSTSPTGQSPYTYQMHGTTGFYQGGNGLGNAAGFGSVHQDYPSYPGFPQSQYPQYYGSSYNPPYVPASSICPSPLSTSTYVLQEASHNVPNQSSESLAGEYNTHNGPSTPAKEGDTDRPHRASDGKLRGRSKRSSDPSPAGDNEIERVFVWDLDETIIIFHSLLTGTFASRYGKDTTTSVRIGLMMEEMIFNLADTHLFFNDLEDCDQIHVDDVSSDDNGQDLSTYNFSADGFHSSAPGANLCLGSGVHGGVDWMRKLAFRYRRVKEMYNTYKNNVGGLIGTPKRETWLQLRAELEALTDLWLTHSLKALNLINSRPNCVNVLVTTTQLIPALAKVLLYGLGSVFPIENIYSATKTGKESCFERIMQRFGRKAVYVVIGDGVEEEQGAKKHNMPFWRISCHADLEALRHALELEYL
Target sequence (Q15475 whole entry, looked up): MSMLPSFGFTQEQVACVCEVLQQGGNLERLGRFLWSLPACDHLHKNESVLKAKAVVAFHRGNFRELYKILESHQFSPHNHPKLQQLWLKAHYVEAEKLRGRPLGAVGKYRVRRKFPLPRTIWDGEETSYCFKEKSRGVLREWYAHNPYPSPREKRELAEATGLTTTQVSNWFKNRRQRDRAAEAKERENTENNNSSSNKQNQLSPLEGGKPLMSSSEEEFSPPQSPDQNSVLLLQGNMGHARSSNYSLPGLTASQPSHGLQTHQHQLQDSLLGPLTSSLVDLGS
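GST-Six1 + His-Eya2 (5X stock: 250/500 nM); Tris pH 8.0, 300 mM NaCl, 0.05% BSA, 0.02% Tween 20; GSH donor/Ni acceptor beads; 1 h 37 °C dark; AlphaScreen readout.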
* marks the source's active call; other numbers are inactive results; ? = inconclusive; . = not tested or not shown; [ ] = dose if it differs, or a comment. Only some compounds are listed: those with a hit (about 18% of all), similar ones and a draw of the others. Unless noted, calls come from the whole dose curve; as a rule, active = well fitted curve in the direction sought with a large enough effect; inconclusive = small, poorly fitted or top-dose-only effect, or another doubt; inactive = no such curve, though single readings can be large; an effect the other way counts as inactive or inconclusive. % is set by controls: 0 for no effect and ±100 for the full control effect.

SMILES	TDP1 block	IL-1B inflam inh	TDP1 cell CPT	DT40 TDP1 no CPT	CtBP-E1A blk	Six1-Eya2 blk
Cc1nc2ccc(Br)cc2c2c1CC(CBr)O2 (centres undefined)	2%	-74*	17%	-21%	-7	0
S=C(NCc1ccc(Cl)cc1)Nc1ccncc1	3%	-17	8.2µM*	?	1	1
COCC(=O)NC1CCN(S(=O)(=O)c2cccc(C(C)=O)c2)CC1	-1%	-5	-8%	-8%	6	-4
CCC(=O)NC(c1ccc(C)cc1)c1ccc2cccnc2c1O (centres undefined)	0%	142	4.1µM*	4.6µM*	-90*	-89*
Cc1ccccc1C(=O)Nc1cc(-c2cc(C(C)(C)C)oc2C)nn1C	11%	-59*	?	?	-8	-9
O=C1NCCN(CC2CCN(CCC3CCCC3)CC2)C1=O	.	24	-12%	-2%	-2	0
COc1ccc(-n2nc(C(=O)NCC(=O)N3CCCC(C)C3)c3ccccc3c2=O)cc1 (centres undefined)	3%	-10	-14%	21µM*	0	-2
COc1cc(/C=C(/C#N)c2nc(-c3cc4ccccc4oc3=O)cs2)ccc1O	0%[12.3 µM]	.	-2%	2.9µM*	.	.
COc1cccc(NC(=O)CN(C2=NC3CS(=O)(=O)CC3S2)c2cccc(C)c2)c1 (centres undefined)	.	-65*	8%	?	2	0
N#Cc1ccccc1S(=O)(=O)N1CCN(C(=O)Cc2n[nH]c(=O)c3ccccc23)CC1	2%	21	-1%	-15%	2	6
CCCN1C(=O)/C(=C2\SC(N3CCCCC3)=NC2=O)c2ccccc21	15%	-55*	?	18µM*	-7	-18
CCC(=O)Nc1ccc(-n2nnnc2SCC(=O)NNC(=O)c2ccco2)cc1	-2%	2	-2%	26%	-17	0
COc1ccc(-n2c(-c3ccco3)nc3c(cnn3-c3ccccc3C)c2=O)cc1	6%	33	?	23µM*	0	-9
Cn1c(CSc2nc3ccccc3s2)nnc1SCC(=O)NCCN1CCOCC1	3%	12	-6%	-14%	-18	-4
COC(=O)[C@@]12C[C@@H](CC(=O)NCc3ccccc3)C(=O)N(CCc3ccc(OC)c(OC)c3)C1=CCC(C)(C)C2	.	-28	13µM*	13µM*	-19	-2
O=C(CSc1nc2ccc([N+](=O)[O-])cc2[nH]1)NC1CCCCCC1	3%	-84*	-15%	?	-10	-7
Cc1cc(C)c(NC(=O)CSc2nc(-c3ccc(F)cc3)nc3c2Cc2c(CO)cnc(C)c2O3)c(C)c1	8%	.	0%	-1%	.	.
O=C(Nc1ccc(N2CCCC2)cc1)c1cccc(Cl)c1Cl	1%	-18	?	16µM*	-3	1
CCOc1ccc(OCCN2CCCCC2)cc1	-9%	0	-26%	-15%	2	0
CCOC(=O)c1c(NC(=O)C(C)Sc2cn(CCNC(=O)c3c(F)cccc3F)c3ccccc23)sc2c1CCC2 (centres undefined)	3%	.	21µM*	16µM*	.	.
COc1ccccc1/C=C/C(=O)c1ccc(NC(C)=O)cc1	2%	-107*	?	15µM*	2	10
CCc1nnc(NS(=O)(=O)c2ccc(N=Cc3c(C)[nH]n(-c4ccc(C)c(C)c4)c3=O)cc2)s1	1%	10	2.1µM*	8.2µM*	?	?
Cc1ccc(-c2nnc(N3CCN(C(=O)c4ccco4)CC3)c3ccccc23)cc1	5%	-63*	21µM*	?	-6	0
O=C(C[n+]1cccc2ccccc21)c1ccccc1	4%	-13	-2%	-17%	1	1
COc1ccc(OC)c(CCNC(=O)c2ccc3c(c2)N(Cc2ccccc2)CCS3)c1	7%	2	23µM*	16µM*	-5	-11
SMILES	TDP1 block	IL-1B inflam inh	TDP1 cell CPT	DT40 TDP1 no CPT	CtBP-E1A blk	Six1-Eya2 blk
COc1ccc([N+](=O)[O-])cc1NC(=O)c1cccnc1	.	-14	10%	-7%	1	2
Nc1nc(N)c(N=Nc2ccccc2)c(=O)[nH]1	.	?	21µM*	5.8µM*	-20	-21
CCOC(=O)N1CCN(C(=O)CCNS(=O)(=O)c2ccc3c(c2)c(=O)n(C)c(=O)n3C)CC1	0%	-10	-4%	8%	6	3
COc1ccccc1NC(=S)N(Cc1ccco1)Cc1cc2cccc(C)c2[nH]c1=O	6%	-19	?	?	-13	-8
C=CCn1cc(CN2CCC(C(=O)Nc3cccc(-c4cccc(F)c4)c3)CC2)c(C)n1	4%	-9	23µM*	16µM*	3	-2
O=CN1CCN(C(C(=O)NC2CCCC2)c2cc3c(cc2[N+](=O)[O-])OCO3)CC1 (centres undefined)	-5%	-4	9%	-8%	9	-7
CC(C)c1ccc(C(=O)OCC(=O)Nc2cccc(S(=O)(=O)NC3=NCCC3)c2)cc1	.	21	-37%	-22%	4	-3
Cc1ccc(Cn2c(=O)c3ccccc3n3c(SCC(=O)N4CCCCC4C)nnc23)cc1 (centres undefined)	5%	0	18µM*	16µM*	7	6
CCC(C)C(=O)OC1CC(O)C=C2C=CC(C)C(CCC(O)CC(O)CC(=O)O)C21 (centres undefined)	8%[56.1 µM]	.	.	.	.	.
Cc1ccc(C(=O)Nc2ccc3c(c2)OCO3)cc1S(=O)(=O)N1CCOCC1	3%	-3	6%	-21%	?	?
CCc1cccc(C)c1Nc1c(-c2ccsc2)nc2ncccn12	0%	.	5.8µM*	7.3µM*	.	.
CN(c1ccccc1)S(=O)(=O)c1cccc(NC(=O)CN2CCCc3ccccc32)c1	7%	-28	?	18µM*	?	-19
COc1ccc(N2CCN(CCCn3c(=S)[nH]c4ccccc4c3=O)CC2)cc1	.	21	?	?	.	19
N#Cc1ccccc1CSc1ccc(-c2nc3ccccc3[nH]2)cn1	-5%	-71*	?	?	-1	-2
CCn1c(SCC(=O)n2nc(C)cc2C)nnc1-c1ccc2c(c1)OCO2	5%	1	4%	6%	-7	-2
CC(=O)N/C(=C/c1ccc2c(c1)OCO2)C(=O)Nc1ccccc1	1%	-2	36%	11%	5	5
O=C(NNC(=S)Nc1ccc(OC(F)F)cc1)c1cc2c(s1)CCCC2	3%	-25	6%	-23%	0	7
COc1ccccc1/C=C/C(=O)N1CCOCC1	-3%	14	-11%	-6%	6	-14
